# Results: PubChem BioAssay AID2314 (National Center for Advancing Translational Sciences (NCATS), 2010)
# Out of some 300,000 compounds screened, about 37,000 (12%) were called active. Rule as the data show it: active = max response mostly above about 13% (no sharp cut-off); inactive = mostly below about 14%. Shown is part of a subset that was picked to be rich in actives.
# Assay: Cycloheximide Counterscreen for Small Molecule Inhibitors of Shiga Toxin; also: read at 38.3 µM for the half of the compounds with a filed dose; 0% is about no effect
# Conditions: cell reporter, cycloheximide protein synthesis inhibition counterscreen; active compounds read high
row,SMILES,max response
1,Cc1cc(OCc2ccc(C(=O)Nc3ccc(C(=O)O)cc3)o2)ccc1Cl,0.897% (inactive)
2,Cc1ccc(-c2noc(CSc3nnc(-c4cccs4)n3C)n2)cc1,5.33% (inactive)
3,O=C(C1=C(O)C(=O)N(c2ncccn2)C1c1cccs1)c1ccco1 (stereo not drawn),0.951% (inactive)
4,CN(CC(=O)NCCN1CCOCC1)S(=O)(=O)c1ccc(F)cc1,-1.49% (inactive)
5,Cc1cc(C)c(C#N)c(SCc2ccc3c(c2)OCO3)n1,-2.14% (inactive)
6,O=Cc1c(NCCc2cccc(F)c2)c2ccccc2[nH]c1=O,0.988% (inactive)
7,O=C(CCN1CCN(C/C=C/c2ccccc2)CC1)Nc1ccccc1Cl,-2.77% (inactive)
8,CO/N=C(/CS(=O)(=O)c1ccc(Br)cc1)c1ccc(OC)cc1,0.74% (inactive)
9,COc1cccc(/C=N\Nc2nncc(-c3ccccc3)n2)c1,6.58% (inactive)
10,CN(C(=O)COc1nnc(-c2cccs2)c(-c2cccs2)n1)c1ccccc1,0.449% (inactive)
11,O=C(C1CCN(S(=O)(=O)c2ccc(Br)s2)CC1)N1CCN(c2ccccc2)CC1,-2.23% (inactive)
12,S=c1[nH]nc(-c2cc(-c3ccsc3)n[nH]2)n1-c1ccccc1,6.52% (inactive)
13,COc1ccc(/C=N/NC(=O)C(C)N(c2ccc(OC)cc2)S(C)(=O)=O)cc1 (stereo not drawn),-4.86% (inactive)
14,COc1ccc(/C=C2/SC(=O)N(CCCCCC(=O)Nc3ccccc3C(=O)O)C2=S)cc1,-7.35% (inactive)
15,Cc1ccc2cccc(OCCCOc3ccccc3CO)c2n1,13.2% (active)
16,O=C1/C(=C\c2ccccc2Cl)SC(=S)N1CCC(=O)N1CCCc2ccccc21,-2.48% (inactive)
17,COc1ccc(CCN2CC(C(=O)NCCN3CCNC3=O)CCC2=O)cc1 (stereo not drawn),7.2% (inactive)
18,COc1ccc(-c2noc(CN(C)S(=O)(=O)c3ccc(C)cc3)n2)cc1,-2.54% (inactive)
19,CC(/C=N/NC(=O)c1cc(-c2ccc3ccccc3c2)n[nH]1)=C\c1ccco1,22.2% (active)
20,O=C(Nc1ccc(Br)cn1)C1CCN(S(=O)(=O)c2cccs2)CC1,2.63% (inactive)
21,Cc1cc(/C=C2/NC(=O)NC2=O)c(C)n1-c1cccnc1,7.98% (inactive)
22,COc1ccc(C2=NN(C(=O)c3ccccc3C(=O)O)C(c3ccccc3O)C2)cc1 (stereo not drawn),40.6% (active)
23,CC12CCC(C(=O)N(c3cccc(Cl)c3)C1=O)C2(C)C (stereo not drawn),-2.01% (inactive)
24,O=C(CN1C(=O)c2cccnc2Oc2ccc(Cl)cc21)NCCc1ccccc1,18.6% (inactive)

row,SMILES,max response
1,Cc1ccc(CN(Cc2cccnc2)C(=S)Nc2cc(Cl)ccc2C)cc1,-1.05% (inactive)
2,CCOc1ccccc1NC(=O)CCc1nnc2ccc(NCc3ccco3)nn12,2.03% (inactive)
3,Cn1cnnc1SCc1nnc(-c2ccccc2Br)o1,24% (active)
4,COc1ccc(O)c(C(=O)c2cnc3c(c2)c(-c2ccc(F)cc2)c(C#N)c(=O)n3C)c1,11.3% (inactive)
5,NC(=O)N1CCc2ccccc21,-6.54% (inactive)
6,COc1ccc(NC(=O)CC2C(=O)NC3CCCCC3N2C(=O)c2ccc(F)cc2)cc1 (stereo not drawn),-1.58% (inactive)
7,CC1=C/C(=N\OS(=O)(=O)c2ccccc2)C=CC1=O,35% (active)
8,CC1=C/C(=N\S(=O)(=O)c2ccccc2)C(C(C)C)=CC1=O,-2.83% (inactive)
9,COc1ccc(CCNC2=CC(=O)CC(C)(C)C2)cc1,17% (inactive)
10,Cc1nc2cc(NC(=O)NC3CC3)ccc2n1C,20.8% (active)
11,CCOc1ccc(C(=O)Nc2cc(OC)ccc2OC)cc1,-3.82% (inactive)
12,CCc1ccc(N(CC(=O)NCc2cccnc2)S(=O)(=O)c2ccccc2)cc1,9.39% (inactive)
13,O=[N+]([O-])c1ccc(Oc2ccc(F)cc2Br)c2ccncc12,-2.77% (inactive)
14,Cc1ccc(N2C(=O)C3CC3C2=O)cc1 (stereo not drawn),-6.06% (inactive)
15,N/C(=N\OC(=O)CC1CCCCC1)c1ccccc1,40.4% (active)
16,CCOc1ccc2nc(Nc3nc4ccc(NC(C)=O)cc4s3)sc2c1,-1.98% (inactive)
17,COc1ccc(Cl)cc1C(=O)NNC(=S)NC(=O)/C=C/c1ccco1,0.62% (inactive)
18,O=C(c1cccnc1)N1CCN(S(=O)(=O)c2cccs2)CC1,-2.02% (inactive)
19,CC(Sc1nnnn1C1CCCCC1)C(=O)O (stereo not drawn),5.78% (inactive)
20,O=C(CCC1CCCN(Cc2ccc(O)c(Cl)c2)C1)NCc1ccccc1F (stereo not drawn),-1.08% (inactive)
21,CCC(C)Cn1c(O)cc2nn(-c3nc4ccccc4s3)c(=O)c-2c1C (stereo not drawn),3.42% (inactive)
22,O=C(CCN1c2ccccc2Sc2ccccc21)Nc1ccccc1,9.13% (inactive)
23,O=C(NCc1ccc(Cl)c(Cl)c1)c1cccnc1,-2.41% (inactive)
24,CC(=O)c1c(C)[nH]c(C(=O)OCC(=O)Nc2sc3c(c2C#N)CCCC3)c1C,-1.13% (inactive)

row,SMILES,max response
1,CNC(=O)c1sc(Nc2ccc(OCc3ccccc3)cc2)nc1C,10.4% (inactive)
2,OCCCN1c2ccccc2Nc2nnc(-c3ccccc3)cc21,36.8% (active)
3,CCNC(=O)CSc1nc(-c2ccccc2)cs1,44% (active)
4,Cc1ccc(-n2c(C)cc(/C=N\NC(=O)CC(=O)NC(C)C)c2C)cc1,-4.19% (inactive)
5,COc1ccc(Cl)cc1NC(=O)CN(C)Cc1ccc(OC)c(OC)c1,10.8% (active)
6,Cc1ccc(C2SCC(=O)N2c2ccccc2)cc1 (stereo not drawn),16.9% (active)
7,O=S(=O)(NCCc1ccncc1)c1ccccc1,-2.7% (inactive)
8,CC1=NN(c2ccccc2)C(=O)C1C(=O)c1ccc([N+](=O)[O-])cc1 (stereo not drawn),20.6% (inactive)
9,COc1cc(OC)c(S(=O)(=O)Nc2ccccc2C(=O)O)cc1S(=O)(=O)Nc1ccccc1C(=O)O,-2.35% (inactive)
10,COc1ccc(C(CNC(=O)c2cccnc2SC)N2CCOCC2)cc1 (stereo not drawn),-3.3% (inactive)
11,O=C(CC1NCCNC1=O)Nc1cc(Cl)cc(Cl)c1 (stereo not drawn),-5.54% (inactive)
12,O=C(Nc1ccccc1N1CCN(C(=O)c2ccccc2)CC1)c1ccc2c(c1)OCO2,-1.45% (inactive)
13,Cc1cccc(Nc2nc(-c3ccccc3)cs2)n1,56.2% (active)
14,COc1cccc(/C=N/Nc2cc(C)nc(-c3ccccc3O)n2)c1O,28.6% (active)
15,O=c1c2ccccc2ncn1CCCCOc1ccccc1F,1.24% (inactive)
16,CCOC(=O)c1cn(CC(=O)Nc2ccc(C(C)C)cc2)nn1,-2.13% (inactive)
17,COc1ccc(Oc2coc3cc(OC(=O)c4cncc(Br)c4)ccc3c2=O)cc1,5.74% (inactive)
18,O=C(CCCN1CCc2[nH]c3ccc(F)cc3c2C1)c1ccc(F)cc1,-1.91% (inactive)
19,CC[n+]1c(C)n(-c2ccccc2)c2ccc(NC(C)=O)cc21,8.88% (inactive)
20,CCc1cccc(NC(=O)C2CCCN(S(=O)(=O)c3ccc4[nH]c(=O)ccc4c3)C2)c1 (stereo not drawn),14.1% (inactive)
21,COC(=O)C(C)n1cnc2c(nnn2-c2ccc(F)cc2)c1=O (stereo not drawn),-2.37% (inactive)
22,CCn1c(SCc2ccccc2)nc2c(c1=O)SCC2,-1.78% (inactive)
23,CC1(C)CC(=O)c2c(n(S(=O)(=O)c3ccccc3)c3ccc(NS(=O)(=O)c4ccccc4)cc23)C1,-1.24% (inactive)
24,O=C(CSc1ccsc1[N+](=O)[O-])N1CCCCC1,26.9% (inactive)

row,SMILES,max response
1,CC(=O)N(C)c1ccc(NC(=O)C(F)(F)F)cc1,-1.33% (inactive)
2,Cc1cc(C(=O)OCC(=O)Nc2nnc(C(C)C)s2)c2ccccc2n1,-2.56% (inactive)
3,CCc1cccc2c(=O)c(C(=O)NCCCOC)c[nH]c12,-0.768% (inactive)
4,Cc1ccc(C(=O)NCCN2CCOCC2)cc1C,0.531% (inactive)
5,Cc1cc(C)cc(NC(=O)N2CCCCCCC2)c1,-5.05% (inactive)
6,Cc1cc(C)cc(OCC(=O)NNC(=O)c2cc3ccccc3oc2=O)c1,24.7% (active)
7,C[C@H](NC(=O)NCCc1ccccc1)C(=O)O,-6.82% (inactive)
8,CC1CCN(C2=NC(=O)/C(=C/c3cn[nH]c3-c3ccccc3)S2)CC1,20.1% (inactive)
9,CC(C)c1ccc(/C=C2\NC(=O)NC2=O)cc1,18.8% (active)
10,CC(Oc1cccc(Cl)c1)C(=O)NC1CC(C)(C)NC(C)(C)C1 (stereo not drawn),-2.91% (inactive)
11,CC1(C(=O)NNC(=S)NCC2CCCO2)CC1(Cl)Cl (stereo not drawn),-4.02% (inactive)
12,CCN(CC)S(=O)(=O)c1cccc(C(=O)NCC(=O)OCC(=O)NCc2ccccc2)c1,-1.61% (inactive)
13,COCC1CCN(C(=O)c2ccc3oc(Cc4ccccc4)nc3c2)C1 (stereo not drawn),39.1% (active)
14,COc1ccc([N+](=O)[O-])cc1-c1nc2ccccc2nc1-c1ccccc1,-2.38% (inactive)
15,CSc1nnc(NC(=O)c2nc(S(=O)(=O)Cc3ccc(C)cc3)ncc2Cl)s1,63.3% (active)
16,CN(Cc1ccccc1Cl)C(=O)C1CCC(=O)N(CCc2cccc(F)c2)C1 (stereo not drawn),10% (inactive)
17,CCn1cc(CN2CCC(C(=O)Nc3cccc(-c4cccc(Cl)c4)c3)CC2)cn1,-10.1% (inactive)
18,COc1cccc(C(=O)Nc2cccnc2)c1OC,2.63% (inactive)
19,C=CCNC(=O)c1ccccc1SCc1c(C)noc1C,-1.93% (inactive)
20,CCc1ccc(/C=C2\SC(N3CCOCC3)=NC2=O)cc1,17.2% (inactive)
21,COC(=O)c1c(NC(=O)c2cccs2)sc2c1CCCC2,9.75% (inactive)
